Source: PubChem BioAssay (NCI)
About 83,000 compounds went through this panel and 20% of them were active in at least one assay; those are over-represented in the sample as a whole.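 Results are percent growth after 48 hours of single-concentration exposure. 100 means growth as in untreated cells, lower positive values show inhibition; negative values down to -100 show cell death.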 A number with no mark means an inactive call. Calls of active or inactive are those of the source.

System: HCC-2998 colon
Assay: NCI-60 one-dose screen, 48 h (100 = growth as untreated, 0 = no growth, -100 = all killed)
Conditions: 10 µM
Description: Growth inhibition of the HCC-2998 human tumor cell line is measured as a screen for anti-cancer activity. Cells are grown in 96 well plates and exposed to the test compound for 48 hours. Compounds are tested at a single concentration, which is 10^-5 M for most compounds. The reported endpoint is percent growth (GI% or GIPRCNT), where numbers from 0 - 100% represent growth inhibition, and numbers from -100% - 0 represent cell death. For example, a value of 40 represents 60% growth inhibition. A value of 0 means no net growth occurred over the course of the experiment. A value of -40 indicates 40% of cells at the beginning of the experiment died by the end of the experiment. A value of -100 means all cells are dead at the end of the experiment.
NCI-60 Human Tumor Cell Lines Screen was performed using the standard one-dose NCI protocol, which is described in more detail at https://dtp.cancer.gov/discovery_development/nci-60/default.htm.
Compounds with GIPRCNT values below 10 were considered active. Activity score was based on GIPRCNT using the following formula: […]
Score is 0 for GIPRCNT values of 100 or above, 50 for GIPRCNT values of 0, and 100 for GIPRCNT values of -100.

| Structure (SMILES) | growth |
| --- | --- |
| CCCCCCCCCCCCc1ccc(C(=O)/C=C/C(=O)O)cc1 | 76.2% |
| Cc1ccc(C)c2c1sc1nc3n[nH]c(N)c3c(=N)n12 | 109% |
| COc1cc2ccnc(C=O)c2cc1OC | 104% |
| CCOCC[P+](c1ccccc1)(c1ccccc1)c1ccccc1 | 31.7% |
| CCn1nc(-c2ccccn2)c2cccnc2c1=S | 72.4% |
| CCOC(=O)C1=C(Nc2ccc(OC)cc2)C(N)=NC1=N | 81% |
| COc1c(C)c(C)c(OC)c2c1[nH]c(=O)c1c3cccnc3cn21 | 120% |
| COc1ccc(/C(CS(=O)(=O)c2ccccc2)=N\O)cc1 | 112% |
| O=c1[nH]c(=O)n(C2C[C@@H](O)[C@@H](CO)O2)cc1F (stereo not given in full) | -6.77% (active) |
| O=C1/C(=C/c2ccc([N+](=O)[O-])s2)Oc2ccc(Cl)cc21 | -74.8% (active) |
| COc1ccc(CSc2nc3cc(OC)c(OC)cc3c(=O)n2-c2ccc(OC)cc2OC)cc1 | 101% |
| Cc1ncc([N+](=O)[O-])n1CCOc1ccc(C(=O)/C=C/c2ccc(C(F)(F)F)cc2)cc1 | 95.9% |
| CC(=O)n1nc(C(=O)OC(C)(C)C)c2cc(F)c(F)cc21 | 102% |
| CCCC(C)c1ccc(OCCCCCCN2CCNCC2)cc1 (stereo not given) | -71.4% (active) |
| Cc1ccc([P+](Cc2ccccc2)(c2ccccc2)c2ccccc2)cc1 | 21.6% |
| COc1ccc(N2CCN(c3nc(-c4ccccc4)c(C#N)c(=O)[nH]3)CC2)cc1 | 99.8% |
| COc1ccc(Nc2ccnc(N3CCN(c4ccnc5cc(Cl)ccc45)CC3)n2)cc1 | 15.8% |
| COc1ccc(-c2nc3sc(-c4ccccc4)c(-c4ccccc4)n3c2/C=C/c2ccc(F)cc2)cc1 | 92.8% |
| Cc1cc(Cl)ccc1Nc1nc(C(F)(F)F)ccc1C(=O)N/N=C/c1ccccc1Cl | 16.7% |
| COc1cc(CSc2nc3ccc(C)cc3c(=O)n2-c2ccccc2)cc(OC)c1OC | 49.7% |

| Structure (SMILES) | growth |
| --- | --- |
| Cc1ccc2c3c(cccc13)-c1ccccc1C2=O | 89% |
| C=CCc1cc(Nc2c3ccc(Cl)cc3nc3ccc(OC)cc23)cc(CN(CC)CC)c1O | 24.2% |
| CC1(CO)CCCC12OCCO2 (stereo not given) | 111% |
| COc1ccc(-c2nc(-c3nc4ccc(C)cc4[nH]3)c3ccccn23)cc1 | 36.4% |
| Cc1ccc(S(=O)(=O)N2CCc3ccccc3CC2)cc1 | 91% |
| COc1cccc2c1O/C(=C\c1ncc([N+](=O)[O-])n1C)C2=O | -54.9% (active) |
| CC1=CC2OC34COC3CC(OC(=O)C(F)(F)F)C4(C)C2(C)CC1 (stereo not given) | 98.3% |
| Cc1ccccc1[P+](Cc1ccccc1)(c1ccccc1)c1ccccc1 | 16.5% |
| N#Cc1cnc2ccc(NCc3cnc[nH]3)cc2c1Nc1ccc(F)c(Cl)c1 | 91.4% |
| Cc1ccc(S(=O)(=O)Oc2ccccc2-c2ccccc2)cc1 | 46.3% |
| O=C(CCCC(=O)N/N=C/c1cc(Cl)ccc1O)N/N=C\c1cc(Cl)ccc1O | 29.2% |
| C[C@@H]1C(=O)N(C[C@H](Cc2ccccc2)NC(=O)OCc2ccccc2)[C@]1(Cc1ccccc1)C(=O)OCc1ccccc1 | 71% |
| O=C(Nc1cccc(F)c1)Nc1cccc(Cl)c1 | 89.9% |
| COc1ccccc1Cn1cc2c(c1-c1ccccc1)CCc1cnoc1-2 | 81% |
| CC[C@@]1(C(N)=O)CC2C=CC1C2 (stereo not given in full) | 108% |
| Cn1cnc([N+](=O)[O-])c1Sc1nnc(-c2ccccc2)c(-c2ccccc2)n1 | 96.8% |
| Fc1ccc(-c2cc(C(Cl)Cl)no2)cc1 | 107% |
| CCCCCc1cc[n+](CC(=O)c2ccc(Cl)cc2)cc1 | 91% |
| COc1ccc2nc(C)cc(Nc3ccc(Cl)cc3)c2c1 | 107% |
| NC(=O)C12C(=O)NC(=O)C1(C(=O)O)C21CCCC1 (stereo not given) | 114% |
